49 molecules from PubChem BioAssay AID1851 (National Center for Advancing Translational Sciences (NCATS), 2009) can be followed below.

Molecules are shown by their SMILES. Screen size: about 16,000 compounds; about 5,800 (36%) were called active. Another 23% or so got no clear call; they are omitted. The list shows a part of the results. Unmarked numbers belong to inactive results. Calls come from the whole dose curve; as a rule, active = well fitted curve in the direction sought with a large enough effect; inconclusive = small, poorly fitted or top-dose-only effect, or effect the other way; inactive = no such curve, though single readings can be large or run the other way.
% is set by controls: 0 for no effect and ±100 for the full control effect.

In this assay the target is Cytochrome P450 2C19 (Homo sapiens) (UniProt P33261). The experiment in a line: Cytochrome panel assay with activity outcomes. The following applies: recombinant CYP, pro-luciferin dealkylation, luminescence, p450-cyp2c19; series mostly up to 57.1 µM; activity, negative = inhibition: at the top concentration.
Chain of Cytochrome P450 2C19 (Homo sapiens) (P33261 whole entry, looked up): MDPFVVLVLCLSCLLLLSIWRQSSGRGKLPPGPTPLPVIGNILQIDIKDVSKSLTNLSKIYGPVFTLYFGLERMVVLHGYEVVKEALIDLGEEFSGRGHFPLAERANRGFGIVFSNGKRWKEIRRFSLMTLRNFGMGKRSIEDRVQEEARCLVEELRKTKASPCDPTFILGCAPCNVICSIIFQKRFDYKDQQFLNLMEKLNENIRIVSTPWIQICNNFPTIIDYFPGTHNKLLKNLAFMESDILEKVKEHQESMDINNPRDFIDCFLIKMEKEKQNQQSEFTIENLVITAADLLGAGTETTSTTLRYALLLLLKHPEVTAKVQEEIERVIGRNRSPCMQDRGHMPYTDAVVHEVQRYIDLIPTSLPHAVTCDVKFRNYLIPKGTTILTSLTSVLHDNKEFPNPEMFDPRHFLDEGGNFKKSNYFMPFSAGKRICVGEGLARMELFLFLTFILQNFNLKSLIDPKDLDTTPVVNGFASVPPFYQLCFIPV
Regarding `CCOc1ccc(-c2c[n+](=O)c3c(n2[O-])CCCC3)c(OCC)c1`, the “activity, negative = inhibition” value was -9.98%.
The term AC50 denotes the concentration giving half of the maximal activity seen. Consider `C=CCN(CC=C)CC(O)Cn1c2ccccc2c2ccccc21` (centres undefined), for which the AC50 was 0.562 µM (active).
Consider `COc1ccc(C(O)c2nccn2Cc2ccccc2)cc1` (centres undefined), for which the concentration at half-maximal activity (AC50) was 5.01 µM (active).
On the same count and under the same terms, the same measure for `COc1ccc(-c2cc(C(F)(F)F)nc(NC3CCCC3)n2)cc1OC`: 22.4 µM (active).
With `COc1cc(C(=O)Nc2nc3ccc4nc(C)sc4c3s2)cc(OC)c1OC`, the “activity, negative = inhibition” value was 4.14%.
As to `COC(=O)[C@@]1(Cc2ccc(OC)cc2)[C@H]2c3cc(C(=O)N(C)C)[nH]c3C[C@H]2CN1C(=O)c1ccccc1`, the AC50 was 5.01 µM (active).
As for `C[C@@H](C(=O)Nc1ccc2ccccc2c1)[C@@H]1C[C@@]1(C)[C@@H](NS(=O)(=O)c1ccc2ccccc2c1)c1ccccc1`, the “activity, negative = inhibition” value was 15.5%.
As to `C[C@@H](C(=O)O)c1ccc(C(=O)c2ccccc2)s1`, the concentration at half-maximal activity (AC50) is 3.98 µM (active).
Take `COc1ccc(-c2nnn(CC(=O)NCCc3c[nH]c4ccccc34)n2)cc1OC`: the AC50 is 8.91 µM (active).
Regarding `COCC(=O)N1CCC2(CC1)CCN(C(=O)Nc1ccc(OC)cc1)CC2`, the “activity, negative = inhibition” value was -5.31%.
For the molecule `Cc1cc2c(cc1S(N)(=O)=O)S(=O)(=O)CCC2`, the “activity, negative = inhibition” value is 13.4% [at 25.6 µM].
Consider `O=C(NCc1ccc(F)cc1)C(c1ccncc1)N(C(=O)c1csnn1)C1CC1` (centres undefined), for which the AC50 is 3.55 µM (active).
Consider `Cc1cc2c(nc1C)CCCN2CC(O)CN1CCCc2nc(C)c(C)cc21`, for which the activity, negative = inhibition is 6.93% [at 11.4 µM].
Consider `CO[C@H]1COC(=O)[C@H](C)NC(=O)C/C=C\[C@@H](C)[C@H](OC)COC(=O)[C@@H](OCc2ccccc2)/C=C\[C@@H]1C`, for which the “activity, negative = inhibition” value was 1.79% [at 11.4 µM].
Turning to `CN(C)c1ncc2nc(-c3ccc(Cl)cc3)c(=O)n(C)c2n1`, the “activity, negative = inhibition” value was -8.52%.
With `CN(/C=C/C(=O)C(F)(F)F)Cc1ccccc1`, the concentration at half-maximal activity (AC50) is 8.91 µM (active).
As for `COC(=O)N1CCC2(CC1)CCN(c1cccc(-c3ccccc3)c1)CC2`, the “activity, negative = inhibition” value was -33%.
Still for that read-out and setting: the value for `CCOC(=O)c1ccc(NC(=O)CC2NCCNC2=O)cc1` (centres undefined) was 19.3%.
For `COCCCNC(=O)CCC(=O)Nc1ccc2nc(N3CCOCC3)cc(C)c2c1`, the “activity, negative = inhibition” value was 30.1%.
On the same count and under the same terms, the same measure for `Cc1ccccc1C(=O)NNC(=O)c1ccc(F)cc1`: -21.3%.
`Cc1ccccc1OCCCn1c(=O)sc2ccccc21`: the AC50 was 1 µM (active).
As for `Cc1cc(NC(=O)c2cc(C(C)C)on2)no1`, the concentration at half-maximal activity (AC50) was 14.1 µM (active).
Regarding `CC1CCCN(C/C=C/c2ccccc2[N+](=O)[O-])C1` (centres undefined), the AC50 was 8.91 µM (active).
On the same count and under the same terms, the same measure for `CCN1CCN(C(=S)c2ccc(Br)cc2)CC1`: 7.94 µM (active).
The same measure, in the same setting: the same measure for `CN(Cc1ccco1)c1ncnc2ccc(-c3ccc4c(c3)OCO4)cc12`: 0.631 µM (active).
As to `O=C(O)CSc1nc2ccccc2[nH]1`, the activity, negative = inhibition was 5.01% [at 11.4 µM].
Same read-out and setting: the same measure for `Br/C(=N\Nc1nn[nH]n1)c1ccncc1`: 22.2% [at 11.4 µM].
Turning to `C[C@@H](COc1ccccc1)N(CCCl)Cc1ccccc1`, the AC50 was 2 µM (active).
Still for that read-out and setting: the same measure for `COc1ccc(CNc2ncnc3ccc(-c4ccc(N(C)C)cc4)cc23)c(OC)c1`: 3.98 µM (active).
`O=[N+]([O-])c1cc(/C=N/N2CCN(C3c4ccccc4-c4ccccc43)CC2)ccc1Cl`: the “activity, negative = inhibition” value was 1.97%.
As for `Cc1c(NC(=O)CCCOc2ccccc2)cccc1[N+](=O)[O-]`, the AC50 is 2.51 µM (active).
The same measure, in the same setting: the value for `COC(=O)c1sccc1NC(=O)CN(C)NS(=O)(=O)c1ccc(F)cc1` was 14.1 µM (active).
On to `CCOC(=O)c1c(N2C(=O)Nc3cc(Cl)c(Cl)cc3N2O)sc2c1CCCCC2`, for which the “activity, negative = inhibition” value is -110%.
On the same count and under the same terms, the same measure for `Nc1nc(Cl)cc(N2CCOCC2)n1`: -18.1%; for `CO[C@@H]1COC(=O)C/C=C\[C@H](C)[C@H](OC)COC(=O)[C@H]2CCCN2C(=O)C/C=C\[C@H]1C`: 3.47% [at 11.4 µM].
On to `Cc1cccc(NC(=O)C2CCN(S(=O)(=O)c3cccc4nsnc34)CC2)n1`, for which the half-maximal activity concentration (AC50) was 10 µM (active).
With `CN(Cc1ccco1)c1nc(-c2cccc(C#N)c2)nc2ccccc12`, the AC50 was 15.8 µM (active).
On the same count and under the same terms, the value for `CCNc1ncc2nc(C)c(=O)n(CCc3ccccc3)c2n1` was 0.316 µM (active).
On the same count and under the same terms, the value for `COc1ccc(OC)c2[nH]c(=O)c(CCNC(=O)c3ccc(S(=O)(=O)N4CCCC4)cc3)cc12` was 11.2 µM (active).
With `COc1ccccc1CN1CC2(CCN(C(=O)c3cnccn3)CC2)C1`, the “activity, negative = inhibition” value was 37.1%.
Regarding `CCOC(=O)C[n+]1c(C)sc2ccc(OC)cc21`, the AC50 was 5.01 µM (active).
`CCC(=O)NC(NCC1CCCO1)C(Cl)(Cl)Cl` (centres undefined): the “activity, negative = inhibition” value was -28.2%.
Still for that read-out and setting: the same measure for `CCCC[C@]1(C2CCCC2)Cc2cc(OCC(=O)O)c(Cl)c(Cl)c2C1=O`: 14.2%.
As for `O=C(c1cc(C(F)(F)F)cc(C(F)(F)F)c1)N1CCC[C@@]2(CCN(c3ccncc3)C2)C1`, the “activity, negative = inhibition” value is 0.411%.
Still for that read-out and setting: the same measure for `NC([N-]/N=C/c1ccccn1)=[S]=[Fe].O=S(=O)(O)O`: -35.2% [at 11.4 µM].
For `CN(C)c1ccc(-c2nc3n(n2)C(c2cccnc2)C2=C(CC(C)(C)CC2=O)N3)cc1` (centres undefined), the half-maximal activity concentration (AC50) was 14.1 µM (active).
Turning to `CCOC(=O)NC(NC(=O)OCC)C(=O)c1ccc(F)cc1`, the “activity, negative = inhibition” value was -29.8%.
For the molecule `CN(C)c1ccc(-c2cncnc2N(C)Cc2ccco2)cc1`, the AC50 is 0.251 µM (active).
For the molecule `NC(=O)N[C@H]1NC(=O)NC1=O`, the “activity, negative = inhibition” value was -5.57% [at 25.6 µM].
